Bioassay records from PubChem BioAssay.
L3MBTL1 inh: L3MBTL1 (human) inhibition; AlphaScreen L3MBTL1–H3K9me1 peptide binding; Potency, µM (doses to about 57.1 µM), usual class: inhibitors; 230,000 tested, 0.66% active; also: nearly all actives have a fitted effect of over 60% in size
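First, the protein-peptide complex forms for 30 min at room temperature (L3MBTL1 50 nM, biotinylated H3K9me1 peptide 75 nM). Next, compounds are pin-transferred and incubated 30 min. Finally, AlphaScreen beads are added and read after 30 min.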
BAZ2B inh: BAZ2B (human) inhibition | AlphaScreen BAZ2B-H3K14Ac peptide displacement | 360,000 tested, 4.4% active | Q9UIF8 | Potency, µM (titrated, usually from 114 µM), usual class: inhibitors; also: nearly all actives have a fitted effect of over 60% in size
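Compounds, titrated to a top concentration of 110 uM, were incubated 30 min at room temperature with preformed BAZ2B/acetyl-K14 H3 peptide complex (50 nM each). Proximity signal was measured by AlphaScreen after 20 min with beads.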
G9a inh: G9a (human) methyltransferase inhibition; 350,000 tested, 8.8% active; G9a H3K9 monomethylation, AlphaScreen, 2 h; AID 504332; Q96KQ7; Potency, µM (titrated, usually from 102 µM), hits mostly inhibitors; also: nearly all actives have a fitted effect of over 75% in size
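Readings reflect AlphaScreen signal from monomethyl-H3K9 antibody detection. HMT at 20 nM; substrate b-H3K9 500 nM; cofactor SAM 20 uM; 2 h RT reaction; compounds tested as titrations in qHTS with 15 min preincubation.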
Sfp inh: blocks B. subtilis Sfp PPTase activity. AID 1490. Potency, µM, most hits filed as inhibitors. 310,000 tested, 3.5% active. Q9F4F7. Biochemical Sfp PPTase activity, qHTS;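 also: the enzyme is Sfp with the accession as filed and its product quenches rhodamine fluorescence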
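After 15 min at room temperature with compound, 15 nM Sfp received 5 uM rhodamine-CoA plus 12.5 uM BHQ-2-ybbR (50 mM Hepes pH 7.6, 10 mM MgCl2). Rate came from the fluorescence difference over 30 min, ex 525/em 598 nm.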
HP1b chromo inh: inhibitors of HP1-beta chromodomain binding to methylated histone tails | AlphaScreen HP1-beta / biotin-H3K9me3 peptide binding | 390,000 tested, 0.56% active | P83916 | Potency, µM (series often up to 114 µM), hits mostly inhibitors | AID 540317; also: nearly all actives have a fitted effect of over 70% in size
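HP1-beta protein (50 nM final) preincubated 30 min at room temperature with biotinylated H3(1-18)K9me3 peptide (50 nM) in PBS pH 7.4, 0.01% Tween-20, then compound added for 30 min. AlphaScreen streptavidin donor/nickel chelate acceptor beads (10 ug/mL final), 30 min dark, luminescence read.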
JMJD2A Tudor inh: inhibitors of human JMJD2A Tudor domain. O75164. 390,000 tested, 4.4% active. AlphaScreen JMJD2A-Tudor / H3K4me3 peptide binding. Potency, µM (titrated, usually from 114 µM), usual class: inhibitors; also: nearly all actives have a fitted effect of over 50% in size
Target sequence (O75164 whole entry, looked up, the tested form may be a part): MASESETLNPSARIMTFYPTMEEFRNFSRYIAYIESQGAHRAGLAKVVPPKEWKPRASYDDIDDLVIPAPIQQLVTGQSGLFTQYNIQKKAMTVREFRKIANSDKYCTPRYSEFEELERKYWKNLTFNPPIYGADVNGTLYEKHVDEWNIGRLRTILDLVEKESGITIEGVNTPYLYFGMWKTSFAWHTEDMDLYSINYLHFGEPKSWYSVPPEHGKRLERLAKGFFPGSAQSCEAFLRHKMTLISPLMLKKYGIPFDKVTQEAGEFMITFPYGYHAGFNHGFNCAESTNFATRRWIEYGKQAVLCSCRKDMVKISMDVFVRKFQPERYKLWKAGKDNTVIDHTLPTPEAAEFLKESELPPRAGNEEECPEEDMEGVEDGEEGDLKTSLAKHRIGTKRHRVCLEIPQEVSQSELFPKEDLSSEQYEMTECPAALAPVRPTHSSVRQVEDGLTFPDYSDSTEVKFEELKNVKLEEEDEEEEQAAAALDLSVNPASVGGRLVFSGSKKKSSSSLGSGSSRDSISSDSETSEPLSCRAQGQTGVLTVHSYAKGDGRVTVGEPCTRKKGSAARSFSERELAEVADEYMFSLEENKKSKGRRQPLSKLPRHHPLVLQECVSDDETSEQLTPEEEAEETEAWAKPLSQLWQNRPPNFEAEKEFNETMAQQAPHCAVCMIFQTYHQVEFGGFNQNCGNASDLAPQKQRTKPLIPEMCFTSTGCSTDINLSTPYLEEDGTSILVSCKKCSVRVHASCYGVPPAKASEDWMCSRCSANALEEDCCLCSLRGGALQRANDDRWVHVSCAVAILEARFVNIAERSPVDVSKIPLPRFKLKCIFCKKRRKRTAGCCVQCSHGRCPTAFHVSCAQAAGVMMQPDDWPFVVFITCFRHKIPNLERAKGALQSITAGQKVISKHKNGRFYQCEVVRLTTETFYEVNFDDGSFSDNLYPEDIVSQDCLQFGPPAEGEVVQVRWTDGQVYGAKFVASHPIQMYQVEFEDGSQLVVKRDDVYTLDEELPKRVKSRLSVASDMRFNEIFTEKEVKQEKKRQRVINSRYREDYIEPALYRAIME
Numbers stand for hits; 0 = inactive; ? = inconclusive; - = not tested or not shown; ! = repeats disagree; [ ] = another dose, or the depositor's remark. The list is not random: actives were taken first. Their share in the collection is about 12%. Calls follow the shape of the dose curve; as a rule, active = well fitted curve in the direction sought with a large enough effect; inconclusive = small, poorly fitted or top-dose-only effect, or another doubt; inactive = no such curve, though single readings can be large; an effect the other way counts as inactive or inconclusive.

SMILES	L3MBTL1 inh	BAZ2B inh	G9a inh	Sfp inh	HP1b chromo inh	JMJD2A Tudor inh
COCCCNC(=O)CN1C(=O)c2c(c3ccccc3n2C)C1c1ccc(OC)cc1 (configuration not stated)	-	0	0	-	0	0
COC(=O)c1ccc2c(=O)n(CCO)c(=S)[nH]c2c1	0	0	?	0	0	?
CC1CN(Cc2csc(-c3ccc(Cl)cc3)n2)CC(C)O1 (configuration not stated)	0	50.1µM	39.8µM	0	?	10µM
Cc1ccc2cccc(NC(=O)c3ccc(-c4ccc(Br)cc4)o3)c2n1	-	0	0	-	0	0
Cc1ccc(-n2c(O)cnc2Nc2nc(C)cc(C)n2)cc1	0	0	0[12.7 µM]	0	0	?
Cc1ccc(C(=O)n2nc(-c3ccco3)nc2N)cc1	0	0	0	0	0	0
CCOC(=O)C1CCN(C(=O)Cn2c(=O)oc3cc(S(=O)(=O)N4CCC(C)CC4)ccc32)CC1	-	0	0	-	0	0
CSc1nnc(N2C(=O)C(O)=C(C(=O)c3ccco3)C2c2ccccc2)s1 (configuration not stated)	-	?	40µM	0	0	?
COc1ccc(-n2ccn(CC(=O)Nc3ccccc3C(F)(F)F)c(=O)c2=O)cc1OC	-	0	?	-	0	0
O=C(CN1C(=O)/C(=C/c2ccco2)SC1=S)Nc1ccc(C(=O)O)c(O)c1	-	28µM	-	50µM	0	0
CCC1Oc2ccc(C)cc2N(CC(=O)N2CCN(c3ccc(F)cc3)CC2)C1=O (configuration not stated)	0	0	45µM	0	0	?
CCOC(=O)CC1C(=O)NCCN1c1nc2ccc(C)cn2c(=O)c1/C=C1\SC(=S)N(C(C)CC)C1=O (configuration not stated)	0	28.2µM	-	?	-	-
COC(=O)C1=C(C(=O)OC)[C@@H]2N(C)c3ccc(OC)cc3[C@@]23C[C@@H](C(=O)OC)N(C(=O)CC(C)C)C3=N1	-	-	-	0	?	50µM
CN(C)S(=O)(=O)c1cccc(-c2nnc(SCCNCCO)n2-c2ccc(F)cc2)c1	0	79µM	?	0	0	50µM
Cc1ccc(CNS(=O)(=O)c2ccc(F)c(F)c2)n1C	-	0	45µM	0	0	0
Cc1ccc(S(=O)(=O)Nc2cc3c(cc2NCc2ccccc2)n(C)c(=O)n3C)c(C)c1	-	50.1µM	11.2µM	-	0	?
CCOC(=O)CC1C(=O)NCCN1c1nc2ccc(C)cn2c(=O)c1/C=C1\SC(=S)N(CC(C)C)C1=O (configuration not stated)	0	79.4µM	?	0	0	0
COC(=O)CC[C@H](N)C(=O)O	-	-	0[12.7 µM]	0	-	-
O=C(O)Cc1c(Cl)ccc(Cl)c1Cl	-	-	-	0	-	-
CC1(C)C(=O)Nc2ccccc2N1C(=O)COC(=O)c1cccc(O)c1	?	-	-	-	0	?
CCOC(=O)C1CCCN(C(=O)Cc2c(C(=O)O)[nH]c3ccccc23)C1 (configuration not stated)	0	0	0[2.33 µM]	0	0	0
O=[N+]([O-])c1nn(-c2ccc(Cl)cc2)n(O)c1=NCc1ccncc1	-	?	39.8µM	0	0	0
CCS(=O)(=O)c1ccc2c(c1)N(S(=O)(=O)c1ccc(C)cc1)CC(C(=O)O)O2 (configuration not stated)	0	89.1µM	?	0	0	0
O=C(COc1ccccc1O)NNc1ccccc1	0	0	15.8µM	0	0	0
COc1ccc(-c2cc(C(F)F)n3ncc(C(=O)Nc4cc(C)on4)c3n2)cc1	0	79.4µM	-	79.4µM	0	0
SMILES	L3MBTL1 inh	BAZ2B inh	G9a inh	Sfp inh	HP1b chromo inh	JMJD2A Tudor inh
COc1cc(-c2nc(SCC(=O)Nc3ccc(C)cc3)c(-c3ccc(F)cc3)[nH]2)cc(OC)c1OC	-	0	0	-	0	?
Cc1sc(N)nc1-c1c(C)n(C)c2ccccc12	-	?	45µM	0	0	0
Cc1ccc(NC(=O)c2cnc(N3CCCCC3)c3ccccc23)c(C)c1	-	0	0	-	0	0
O=C(CCS(=O)(=O)c1ccc(Br)cc1)NC1CCCC1	-	50.1µM	44.7µM	0	0	50.1µM
COc1ccc(NC(=O)CCNS(=O)(=O)c2ccc3c(c2)CCN3C(=O)C2CC2)cc1Cl	-	0	0	-	0	0
COc1ccc(N(CCOc2ccccc2)S(=O)(=O)c2ccccc2)cc1	0	0	0[12.7 µM]	-	0	0
O=C(Nc1cc(-c2nc3cc(Cl)ccc3o2)ccc1Cl)c1ccco1	-	0	0	-	0	0
Cc1cccc(C)c1OCC(O)CN1CCN(c2ccccc2)CC1 (configuration not stated)	0	?	71µM	0	0	0
CC(=O)C1=C(O)C(=O)N(CCNCCO)C1c1ccccc1 (configuration not stated)	0	0	0	0	0	0
Cc1ccc(OCCSc2nc3ccccc3n2CC(=O)N2CCOCC2)c(C)c1	-	?	0	-	0	0
Cc1cc(C(F)(F)F)c(C#N)c(N2CCOCC2)n1	0	0	0	?	0	28.2µM
CCCN(CC(=O)Nc1cccc(Br)c1)CC(=O)Nc1ccc(F)c(F)c1F	0	0	11.2µM	0	0	0
CC(C)C1=CC(=Nc2ccc(S(N)(=O)=O)cc2)C=C(C(C)C)C1=O	0	44.7µM	-	0	?	56.2µM
COc1ccc(OC)c(/C(O)=C/C(=O)C(=O)Nc2cc(C)ccc2OC)c1	-	?	0	0	0	0
Cc1ccc(Cl)cc1N1CCN(C(=O)Cn2cnc3onc(-c4ccc(F)cc4)c3c2=O)CC1	-	0	0	-	0	0
COc1ccc(/C=N/Nc2nncn2N)cc1Br	?	?	-	0	0	0
COc1ccccc1NS(=O)(=O)c1cc(C(=O)NCc2ccco2)ccc1C	-	0	0	0	0	50.1µM
CN(C)S(=O)(=O)c1cc(NC2CC(=O)N(c3ccc(F)cc3)C2=O)ccc1Cl (configuration not stated)	0	0	35µM	0	0	0
CCOc1nc(C#N)nc(N(c2ccccc2)c2ccccc2)n1	-	-	-	-	0	0
O=[N+]([O-])c1ccc(CSc2ncnc3c2ncn3C2OC(CO)C(O)C2O)cc1 (configuration not stated)	-	-	-	0	-	-
Cc1nc(N2CCN(Cc3ccccc3)CC2)nc2c1C(=O)CC(c1ccco1)C2 (configuration not stated)	-	?	?	?	0	?
CC1(C)CC(=O)C(C=NCCN2CCN(C(=S)NC3CCCCC3)CC2)=C(O)C1	0	0	0	79µM	0	0
O=C(COC(=O)Cn1cnc2ccccc2c1=O)NCCC1=CCCCC1	0	0	11.2µM	0	0	0
COC(=O)c1sc(N2C(=O)C(O)=C(C(=O)c3ccc(C)o3)C2c2ccc(F)cc2)nc1C (configuration not stated)	0	0	13µM	?	0	0
Cn1c(=O)c2c(ncn2CC(=O)Nc2cccc(S(=O)(=O)Nc3ccccc3F)c2)n(C)c1=O	0	0	-	56.2µM	?	0
CSc1cc2c(s1)c1cnn(Cc3cccc(N)c3)c(=O)c1n2C	-	-	-	-	-	3.5µM
COc1ccccc1N1CCN(S(=O)(=O)c2c(C)sc3ncn(CC(=O)Nc4ccc(C(C)C)cc4)c(=O)c23)CC1	-	0	0	-	0	0
CCc1cc(=O)oc2c(CNCc3c(F)cccc3Cl)c(O)ccc12	-	0	0	0	0	0
